PubChem BioAssay
Calls of active or inactive are those of the source. Unless noted, how the calls were made is not given here.

How the values were obtained:
[1] = test system: XIP peptide (Xip251-270) binding; experiment: XIP fragment 251-270 binding compounds – biochemical, small-molecule microarray, fluorescence 635/667 nm, 0.1 µg/mL protein, primary screen (AID 1182); details: fluorescent protein binding, 635 nm, higher = more signal, called active from +8 up or from −8 down
XIP peptide (Xip251-270) = experiment: compounds binding XIP fragment 251-270 – biochemical, small-molecule microarray, fluorescence 635/667 nm, 0.5 µg/mL protein, primary screen (AID 1183); details: fluorescence 635 nm, higher = more signal
[2] = blood-stage malaria parasite viability loss – strain 3D7, DAPI fluorescence, 100 nL, primary screen (AID 1184);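 further: parasites grown inside human red blood cells in medium with human serum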; details: P. falciparum 3D7 growth, 3 d, higher = more signal
[3] = biological target: Homeobox protein Hox-A13 (Mus musculus) (UniProt Q62424); experiment: disruptors of Hoxa13 oligonucleotide interaction – biochemical, fluorescence polarization, labeled oligonucleotide, primary screen (AID 1185); details: Hoxa13:DNA binding, 15 min, higher = more signal, called active from +8 up or from −8 down
Homeobox protein Hox-A13 (Mus musculus), sequence (Q62424 whole entry, looked up): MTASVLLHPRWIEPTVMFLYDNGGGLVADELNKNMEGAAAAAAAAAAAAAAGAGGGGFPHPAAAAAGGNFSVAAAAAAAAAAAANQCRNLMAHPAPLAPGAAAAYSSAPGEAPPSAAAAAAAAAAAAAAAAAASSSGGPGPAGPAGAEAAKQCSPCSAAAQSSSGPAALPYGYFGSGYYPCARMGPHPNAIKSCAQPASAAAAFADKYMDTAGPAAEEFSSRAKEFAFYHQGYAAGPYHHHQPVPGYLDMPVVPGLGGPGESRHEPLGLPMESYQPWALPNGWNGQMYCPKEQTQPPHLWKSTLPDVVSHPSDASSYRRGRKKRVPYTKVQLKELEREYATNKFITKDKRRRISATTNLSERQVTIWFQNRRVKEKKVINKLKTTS

[4] = blockers of DNA damage checkpoint Chk1 activation – imaging, HeLa, hydroxyurea, phospho-Chk1 antibody, percent positive cells, primary screen (AID 1186); details: hydroxyurea-induced phospho-Chk1 immunofluorescence imaging, higher = more signal
[5] = blockers of DNA damage checkpoint Chk1 activation – imaging, HeLa, hydroxyurea, phospho-Chk1 nuclear intensity, primary screen (AID 1187); details: hydroxyurea-induced phospho-Chk1 immunofluorescence imaging, higher = more signal

In the case of `CCCNC(=O)[C@@]1(Sc2ccc(C)cc2)CC(=O)N(Cc2cc(C(F)(F)F)cc(C(F)(F)F)c2)[C@@H]1c1ccc(CO)cc1`, the composite z-score [1] is reported as -0.0515 (inactive), the composite z-score (XIP peptide (Xip251-270)) is reported as 0.136 and the z-score [2] is reported as -1.1. For the same molecule, the z-score [3] was -0.323 (inactive), the z-score [4] was -0.0515 (inactive) and the z-score [5] was 0.0821 (inactive).

In the case of `O=C1OCCC/C=C\[C@H]2OC34C=CCN(Cc5ccccc5)C(=O)[C@H]3N(CCO)C(=O)[C@@H]4C12` (stereo partly specified), the composite z-score [1] is reported as 1.68 (inactive), the composite z-score (XIP peptide (Xip251-270)) is reported as -0.0058 and the z-score [2] is reported as 0.499. The z-score [3] was -5.69 (inactive), the z-score [4] was -0.909 (inactive) and the z-score [5] was -0.375 (inactive).

For `C=C(C(=O)CC[C@@H](OC(=O)c1ccccc1-c1ccccc1C(=O)O)c1cccc(OCCO)c1)C(C)C`, the composite z-score [1] was 0.0145 (inactive), the composite z-score (XIP peptide (Xip251-270)) was 0.25 and the z-score [2] was -2.01. The z-score [3] was -4.86 (inactive), the z-score [4] was -0.0826 (inactive) and the z-score [5] was -0.0465 (inactive).

With `C=CCOC(=O)[C@H]1[C@@H]2C(=O)O[C@@H](c3ccccc3)[C@@H](c3ccccc3)N2[C@@H](c2ccc(OCCOC(=O)[C@H]3C[C@H]4C(=O)NCC(=O)N4[C@H]3c3cccc(OCCO)c3)cc2)[C@]12C(=O)Nc1ccc(I)cc12` the composite z-score [1] was 0.585 (inactive), the composite z-score (XIP peptide (Xip251-270)) was 0.649 and the z-score [2] was -1.8. The z-score [3] was 0.871 (inactive), the z-score [4] was -1.38 (inactive) and the z-score [5] was -1.12 (inactive).

In the case of `CC(C)c1ccc(NN2C(C(O)C3=C[C@H]4C[C@@H](C3)C4(C)C)C=CC3C(=O)N(c4ccccc4)C(=O)C32)cc1` (stereo partly specified), the composite z-score [1] is reported as 1.35 (inactive), the composite z-score (XIP peptide (Xip251-270)) is reported as 0.464 and the z-score [2] is reported as -0.0979. The z-score [3] was -2.33 (inactive), the z-score [4] was -0.0307 (inactive) and the z-score [5] was -0.257 (inactive).

In the case of `COc1ccc(C#Cc2ccc3c(c2)[C@]2(C(=O)N3)[C@H](c3ccccc3OCCO)N3[C@H](c4ccccc4)[C@H](c4ccccc4)OC(=O)[C@H]3[C@@H]2C(=O)NC[C@H](O)c2ccccc2)cc1`, the composite z-score [1] is reported as 0.134 (inactive), the composite z-score (XIP peptide (Xip251-270)) is reported as 0.709 and the z-score [2] is reported as -2.01. The z-score [3] was -1.77 (inactive), the z-score [4] was -0.11 (inactive) and the z-score [5] was 0.108 (inactive).

With `CO[C@H]1O[C@H](CO)[C@@H](OC(=O)Nc2ccccc2)[C@@H]2OC(=O)[C@@H](Cc3ccccc3)C/C=C/C[C@H](Cc3ccccc3)C(=O)O[C@@H]12` the composite z-score [1] was 0.0585 (inactive), the composite z-score (XIP peptide (Xip251-270)) was 0.455 and the z-score [2] was 0.232. The z-score [3] was -0.539 (inactive), the z-score [4] was -0.741 (inactive) and the z-score [5] was -0.467 (inactive).

In the case of `COC(=O)[C@@]1(Cc2ccc(F)cc2)[C@H]2c3cc(C(=O)N4CCCC4)n(CCSCCO)c3C[C@H]2CN1C(=O)c1ccccc1`, the composite z-score [1] is reported as 0.159 (inactive), the composite z-score (XIP peptide (Xip251-270)) is reported as -0.279 and the z-score [2] is reported as -1.41. For the same molecule, the z-score [3] was -4.82 (inactive), the z-score [4] was 0.685 (inactive) and the z-score [5] was 0.827 (inactive).

For `CC(C)(C)OC(=O)CC[C@@]1(C(=O)N2CCOCC2)N=C(c2ccc(OCCCO)cc2)O[C@@H]1c1ccccc1CN=[N+]=[N-]`, the composite z-score [1] was 3.3 (inactive), the composite z-score (XIP peptide (Xip251-270)) was 0.838 and the z-score [2] was -2.12. The z-score [3] was -4.94 (inactive), the z-score [4] was 0.158 (inactive) and the z-score [5] was 0.291 (inactive).

In the case of `C=CC[C@H](OC(=O)Nc1ccc(SC)cc1)c1ccc(O)c(F)c1`, the composite z-score [1] is reported as 1.07 (inactive), the composite z-score (XIP peptide (Xip251-270)) is reported as -0.193 and the z-score [2] is reported as -0.249. For the same molecule, the z-score [3] was -0.845 (inactive), the z-score [4] was 0.355 (inactive) and the z-score [5] was 0.417 (inactive).

With `CO[C@H]1O[C@H](CO)[C@@H](OC(=O)Nc2cccc(F)c2)[C@H](OC(=O)c2cc3ccccc3[nH]2)[C@H]1OC(=O)c1cc2ccccc2[nH]1` the composite z-score [1] was -0.194 (inactive), the composite z-score (XIP peptide (Xip251-270)) was -0.141 and the z-score [2] was -0.194. For the same molecule, the z-score [3] was -0.266 (inactive), the z-score [4] was -0.313 (inactive) and the z-score [5] was -0.455 (inactive).

With `CCCCCN1CC=CC23O[C@@H]4/C=C\CCCOC(=O)C4[C@H]2C(=O)N(CCO)[C@@H]3C1=O` (stereo partly specified) the composite z-score [1] was -0.0751 (inactive), the composite z-score (XIP peptide (Xip251-270)) was 0.663 and the z-score [2] was -1.31. For the same molecule, the z-score [3] was -3.77 (inactive), the z-score [4] was 0.169 (inactive) and the z-score [5] was 0.205 (inactive).

With `COC(=O)[C@@]1(Cc2ccc(F)cc2)[C@H]2c3cc(C(=O)N4CCCC4)n(C[C@H](O)CO)c3C[C@H]2CN1C(=O)c1ccccc1` the composite z-score [1] was 1.17 (inactive), the composite z-score (XIP peptide (Xip251-270)) was 0.0592 and the z-score [2] was -0.534. For the same molecule, the z-score [3] was -5.57 (inactive), the z-score [4] was 0.588 (inactive) and the z-score [5] was 0.439 (inactive).

For `COc1ccc(NN2C(C(O)c3ccccc3)C=CC3C(=O)N(C4CCCCC4)C(=O)C32)cc1` (stereo unspecified), the composite z-score [1] was 0.387 (inactive), the composite z-score (XIP peptide (Xip251-270)) was 0.745 and the z-score [2] was -1.08. The z-score [3] was -4.8 (inactive), the z-score [4] was 0.329 (inactive) and the z-score [5] was 0.711 (inactive).

With `O=C1N(Cc2ccccc2)c2ccccc2C[C@@]12N=C(c1ccc(OCCCO)cc1)O[C@H]2c1ccccc1` the composite z-score [1] was 1.85 (inactive), the composite z-score (XIP peptide (Xip251-270)) was 0.541 and the z-score [2] was -2.52. For the same molecule, the z-score [3] was -5.07 (inactive), the z-score [4] was 0.134 (inactive) and the z-score [5] was 0.553 (inactive).

With `COCCOC(=O)N1C(=O)[C@@]2(c3cc(C#CCC(C(=O)OC)C(=O)OC)ccc31)[C@H](C(N)=O)[C@H]1C(=O)O[C@H](c3ccccc3)[C@H](c3ccccc3)N1[C@@H]2c1ccccc1OCCO` the composite z-score [1] was 0.286 (inactive), the composite z-score (XIP peptide (Xip251-270)) was 0.575 and the z-score [2] was -1.93. The z-score [3] was -2.49 (inactive), the z-score [4] was -0.663 (inactive) and the z-score [5] was -1.57 (inactive).
